Compound activity (PubChem BioAssay)
This is a sample that favours compounds with a hit; in the whole collection about 2.4% have one here.
Pol kappa inh-1 – inhibitors of human DNA polymerase kappa. purified Pol kappa, fluorescent DNA synthesis assay, 10 min. Potency, µM (titrated, usually from 107 µM), without a hit: at the top dose activity, negative = inhibition, usual class: inhibitors. 0.53% of 400,000 active; further: on the % scale 0 is the no-effect control and ±100 the full control effect
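Readout: fluorescence, taken kinetically at 0 and 10 min. Conditions: 10 nM Pol kappa, 15 min RT compound preincubation, 50 nM substrate final. Controls: enzyme-free buffer wells.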
Pol eta inh-1 – blocks human DNA polymerase eta activity. Q9Y253. recombinant Pol eta, fluorescent DNA replication assay. Potency, µM (titrated, usually from 114 µM), without a hit: at the highest dose activity change, negative = inhibition, actives largely listed as inhibitors. 1.2% of 390,000 active; further: on the % scale 0 is the no-effect control and ±100 the full control effect
Target sequence (Q9Y253 whole entry, looked up): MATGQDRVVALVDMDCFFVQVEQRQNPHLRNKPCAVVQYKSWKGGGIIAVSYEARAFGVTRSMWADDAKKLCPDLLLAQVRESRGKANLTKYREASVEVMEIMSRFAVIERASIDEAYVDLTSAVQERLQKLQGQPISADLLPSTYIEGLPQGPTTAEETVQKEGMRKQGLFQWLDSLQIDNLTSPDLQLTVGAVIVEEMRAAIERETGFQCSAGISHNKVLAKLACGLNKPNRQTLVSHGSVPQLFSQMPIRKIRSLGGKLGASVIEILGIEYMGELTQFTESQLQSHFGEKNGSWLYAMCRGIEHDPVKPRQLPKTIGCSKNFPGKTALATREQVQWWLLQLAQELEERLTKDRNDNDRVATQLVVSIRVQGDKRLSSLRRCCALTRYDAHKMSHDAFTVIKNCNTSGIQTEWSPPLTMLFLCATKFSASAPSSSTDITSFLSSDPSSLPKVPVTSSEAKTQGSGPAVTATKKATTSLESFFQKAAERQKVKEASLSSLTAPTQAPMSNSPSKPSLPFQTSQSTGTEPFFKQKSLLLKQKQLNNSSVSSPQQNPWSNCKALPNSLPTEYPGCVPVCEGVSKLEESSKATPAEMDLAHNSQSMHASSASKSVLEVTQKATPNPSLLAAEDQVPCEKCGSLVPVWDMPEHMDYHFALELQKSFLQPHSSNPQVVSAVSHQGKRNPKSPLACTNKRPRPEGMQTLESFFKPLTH
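Fluorescent replication assay: 50 nM final substrate added after a 15 min room-temperature compound preincubation with 10 nM enzyme. Signal taken at 0 min and again at 10 min.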
POLI inh – inhibitors of human DNA polymerase iota; 1% of 390,000 active; Pol iota fluorescent replication assay, 10 min; Potency, µM (highest dose often 115 µM), inactives show at the highest dose activity, negative = inhibition, actives largely listed as inhibitors; Q9UNA4
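Pol iota at 10 nM preincubated 15 min with compounds at room temperature; reaction started with fluorescent substrate, 50 nM final. Fluorescence read kinetically at 0 and 10 min; buffer-only wells as negative control.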
GCN5L2 inh – blocks human GCN5L2 histone acetyltransferase; Q92830; Potency, µM (doses to about 58.9 µM), inactives show top-dose activity change, negative = inhibition, usual class: inhibitors; GCN5L2 HAT assay, ThioGlo1 CoA-SH fluorescence; AID 504327; 0.21% of 390,000 active; further: on the % scale 0 is the no-effect control and ±100 the full control effect
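ThioGlo1-coupled HAT assay: 20nM GCN5L2, 70uM acetyl-CoA, 75uM H3(1-25) peptide, pH 7.5. Fluorescence read at 340/540nm at start and after 20 min at room temperature.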
POLB inh – blocks human DNA polymerase beta activity; 1.3% of 340,000 active; Potency, µM (top dose mostly 114 µM), without a hit: at the top dose activity change, negative = inhibition, usual class: inhibitors; AID 485314; Pol beta primer extension/strand displacement, fluorescence kinetic; P06746; further: on the % scale 0 is the no-effect control and ±100 the full control effect
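Homogeneous kinetic assay of primer extension and strand displacement by 10 nM Pol beta, preincubated 15 min at room temperature with compound before 50 nM substrate (final) was added. Read at 0 and 10 min; four-parameter Hill fit.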
GLS inhibitor – blocks human kidney-isoform glutaminase activity. O94925. GLS enzymatic activity, qHTS titration. Potency, µM (titrated, usually from 45.5 µM), for the others: at the top dose activity change, negative = inhibition, most hits filed as inhibitors. 0.21% of 410,000 active. AID 624170; further: on the % scale 0 is the no-effect control and ±100 the full control effect
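Compounds were pin-transferred onto hKGA, after which L-glutamine (1 mM solution) and a detection mix of glutamate oxidase, HRP and Amplex Red were added. Initial and 30 min RT fluorescence reads were collected.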
HEK293 tox – counter-screen for GALK inhibitors: HEK293 cell cytotoxicity; shares compounds with Pol eta inh-1; AID 2547; HEK-293 viability, ATP luminescence (CellTiter-Glo), 24/48 h; Potency, µM (doses to about 46.1 µM), inactives show at the highest dose activity change, negative = cytotoxicity, most hits filed as inhibitors; 10% of 170 active; further: on the % scale 0 is the no-effect control and ±100 the full control effect
Pol kappa inh-2 – confirmation of human DNA polymerase kappa inhibitors. shares compounds with Pol eta inh-1. purified Pol-kappa, fluorescent strand-displacement substrate. Potency, µM, usual class: inhibitors. 76% of 920 active
Pol eta inh-2 – Pol eta (human) inhibition, cherry-pick confirmation; shares compounds with Pol eta inh-1; Pol eta primer extension, TAMRA/BHQ fluorescence, 10 min; Potency, µM, actives largely listed as inhibitors; 64% of 2,600 active
The depositor's hits bear a star; ? = inconclusive; / = no result shown; [ ] = remark or other dose. The call rests on the fitted dose curve; in most records, active means well fitted curve in the direction sought with a large enough effect; inconclusive means small, poorly fitted or top-dose-only effect, or another doubt; inactive means no such curve, though single readings can be large; an effect the other way counts as inactive or inconclusive. Potency means the concentration at half of the fitted maximal effect.

SMILES	Pol kappa inh-1	Pol eta inh-1	POLI inh	GCN5L2 inh	POLB inh	GLS inhibitor	Pol eta inh-2	others
Cc1ccc(-c2nc3ncccc3o2)cc1NC(=O)c1ccc([N+](=O)[O-])o1	-10%	-10%	-2%	0%	-6%	11%	/
COc1ccc(S(=O)(=O)Nc2ccccc2C(=O)Nc2nc(-c3ccc(F)cc3)cs2)cc1OC	-5%	?	-16%	-29%	4%	70%	/
CCN(C(=O)Cn1nnc2sc(-c3ccccc3)cc2c1=O)c1cccc(C)c1	1%	/	9%	-19%	26%	11%	/
O=C(c1ccco1)N1C2C=CC(C2)C1(C(F)(F)F)C(F)(F)F (stereo not given)	-18%	35µM*	?	-8%	-24%	-17%	?
C/C(N)=C(/C#N)C(=O)CN1C(=O)NC(Cc2c[nH]c3ccccc23)C1=O (stereo not given)	?	32µM*	?	3%	28µM*	-5%	?
O=C1N=C(N2C=CC(=C3C=CNC=C3)C=C2)/C(=C/N=NC(=O)c2ccccc2O)S1	?	18µM*	32µM*	0%	14µM*	9%	76*
Cc1cccc2c(/C=C/c3ccc(N(C)C)cc3)ccnc12	-10%	/	?	/	/	/	/
C/C(=N\NC(=O)c1cccc([N+](=O)[O-])c1)c1ccco1	-8%	-17%	?	-1%	20%	4%	/
COc1ccc(C2Nc3ccccc3C(=O)N2Cc2ccccc2)cc1COc1ccc([N+](=O)[O-])cc1 (stereo not given)	-6%	/	12%	/	/	/	/
CC(=O)NC(c1ccco1)c1cc(Cl)c2ccc(N3CCCCC3)nc2c1O (stereo not given)	/	/	/	-5%	/	/	/
O=C(COc1ccc(Br)cc1Br)Nc1ccc(S(=O)(=O)Nc2ncccn2)cc1	-6%[60.1 µM]	-7%	-3%	-28%	-1%	3%	/
COc1cc(C2CC(=O)Oc3c2c(=O)n(C)c2ccccc32)ccc1O (stereo not given)	?	35µM*	?	?	?	27%	?	Pol kappa inh-2=47*
Cc1sc2nc(SCC(=O)N3CC(C)OC(C)C3)n(C)c(=O)c2c1C (stereo not given)	-9%	16µM*	?	-3%	?	0%	?
Cc1ccc(/C=C2/NC(=O)N(c3ccccc3)C2=O)o1	-6%	-9%	4%	?	15%	5%	/
CCOc1cc(/C=C2/SC(=S)NC2=O)ccc1OC(=O)c1ccco1	-23%	?	?	-28%	?	0%	?
COc1cccc2c1C(=O)/C(=C/c1ccc(N(C)C)cc1)C2	-3%	/	8%	/	/	/	/
NS(=O)(=O)c1ccc(CCNC(=O)CSc2ccsc2[N+](=O)[O-])cc1	?	22µM*	?	-2%	-1%	-18%	?
Cc1cc(SCC(=O)Nc2ccc(Cl)cc2)nc2ccccc12	6%	/	36%	-8%	?	-1%	/
CC(C)CC(=O)N1C/C=C\C[C@@H](c2ccc(Cl)cc2)N(Cc2ccc(Cl)cc2)C(=O)[C@@H]1Cc1ccccc1	8%	/	17%	/	/	/	/
Nc1nc(N)nc(-c2cc(C(F)(F)F)ccc2Cl)n1	-16%	-8%	-4%	-7%	/	0%	/
CC(=O)Nc1cccc(NC(=O)CSc2ccc(-c3cccnc3)nn2)c1	89µM*	?	14µM*	0%	2.8µM*	2%	/	Pol kappa inh-2=17*
CCC(C)CCCCC(=O)N[C@@H](CCN)C(=O)N[C@H](C(=O)N[C@@H](CCN)C(=O)N[C@H]1CCNC(=O)C([C@@H](C)O)NC(=O)[C@@H](CCN)NC(=O)[C@H](CCN)NC(=O)[C@H](CC(C)C)NC(=O)[C@@H](CC(C)C)NC(=O)[C@H](CCN)NC1=O)[C@@H](C)O (stereo not given in full)	?	/	/	7%	/	-3%	/
O=C(N/N=C/c1ccc(O)c(O)c1)c1ccc(-n2cnnn2)cc1	79µM*	22µM*	45µM*	-23%	/	?	?
CC(C)CCNc1nc2c(S(=O)(=O)c3ccc(Br)cc3)nnn2c2ccsc12	6%	-13%	24%	-15%	0%	-2%	/
CCC[C@H](N[C@@H](C)C(=O)N1[C@@H]2CCCC[C@H]2C[C@H]1C(=O)O)C(=O)OCC	-12%[60.1 µM]	/	/	-5%	/	-6%	/
SMILES	Pol kappa inh-1	Pol eta inh-1	POLI inh	GCN5L2 inh	POLB inh	GLS inhibitor	Pol eta inh-2	others
COc1cccc(C(=O)Nc2cccc(C(=O)NC3=NN(c4c(Cl)cc(Cl)cc4Cl)C(=O)C3)c2)c1	22µM*	40µM*	?	?	14µM*	-20%	76*
O=C(CCC1CCCC1)Nc1ccccc1-c1ccccc1	-19%	-12%	7%	-2%	8%	2%	/
N#Cc1c(SCC(=O)Nc2nc3ccccc3s2)sc2c(O)cc(=O)[nH]c12	13µM*	4.5µM*	6.3µM*	?	/	3%	30*	Pol kappa inh-2=19*
COc1cc(/C=C/c2nc3ccc([N+](=O)[O-])cc3s2)ccc1OCC(=O)O	/	/	/	-4%	?	/	/
CCOC(=O)c1ccc(NC(=O)CC2C(=O)N(c3ccc(F)cc3)C(=O)N2Cc2ccc(C)cc2)cc1 (stereo not given)	-21%	?	17%	-7%	0%	9%	/
Cc1ccc(NS(=O)(=O)c2ccc3c(c2)NC(=O)CO3)c(C)c1	8%	-2%	1%	-15%	-19%	2%	/
COc1ccc2[nH]c(-c3ccc(F)cc3F)cc(=O)c2c1	-2%	/	/	-14%[88.6 µM]	/	/	/
CCOc1cc(/C=C(\C#N)C(=O)Nc2cccc(C(=O)O)c2)ccc1OCc1ccccc1Cl	0%	56µM*	?	?	-2%	-4%	?
CCOCCc1nn2c(=O)cc(COC(=O)CNC(=O)c3ccc(F)cc3)nc2s1	-22%	-18%	16%	0%	-19%	3%	/
CCN(CC)C(=O)COc1ccc(N(C)S(=O)(=O)c2ccc(NC(C)=O)cc2)cc1	-4%	34%	14%	-13%	15%	6%	/
Cc1ccc2nc(-c3ccc(O)c(O)c3)cn2c1	?	22µM*	50µM*	1%	4µM*	20µM*	?
COC(=O)c1cc2sccc2n1Cc1ccc(F)cc1Cl	-22%	-5%	-6%	-2%	14%	-14%	/
